This experiment in a line: probe aLefty1 binding on compound microarray – biochemical, small-molecule microarray, 635/667 nm fluorescence, primary screen (AID 1153).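 Note: score merges spot fluorescence with signal-to-noise ratio from the scanned slide images.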 The following applies: higher = more signal.
In the case of `COCCOC(=O)N1C(=O)[C@@]2(c3cc(C#CCCO)ccc31)[C@H](c1ccc(OCCO)cc1)N1[C@H](c3ccccc3)[C@H](c3ccccc3)OC(=O)[C@H]1[C@@H]2C(N)=O`, the composite z-score was found to be 0.0329. For `COc1ccc(C(=O)Nc2ccc(CN3C(=O)[C@]4(O[C@H](CC(=O)N5CCC[C@H]5CO)[C@@H]([Si](C)(C)c5ccc(OC)cc5)[C@@H]4C)c4ccccc43)cc2)cc1` the value was 0.385; for `C=CC[C@]1(C(N)=O)COC(c2ccc(OCCCO)cc2)=N1`, 0.269; for `COC(=O)[C@@]1(Cc2ccccc2)[C@H]2c3cc(C(=O)N(C)C)n(CCc4c[nH]c5ccc(O)cc45)c3C[C@H]2CN1C(=O)c1ccccc1`, -0.0831. For `COc1ccc(C#Cc2ccc3c(c2)[C@]2(C(=O)N3)[C@H](c3ccc(O)cc3)N3[C@H](c4ccccc4)[C@H](c4ccccc4)OC(=O)[C@H]3[C@@H]2C(=O)N2CCc3cc(OC)c(OC)cc3C2)cc1` the value was 0.156; for `O=C1OCCC=C[C@H]2OC34C=CCN(Cn5nnc6ccccc65)C(=O)[C@H]3N(CCO)C(=O)[C@@H]4C12` (stereo not given in full), -0.147. The same measure for `CC(C)Cc1ccc(CN2CC[C@@H](N)C2)cc1`: -0.0969; for `C[N+](C)(C)CCCCCCNC(=O)[C@H]1C[C@H]2C(=O)N[C@@H](Cc3ccccc3)C(=O)N2[C@H]1c1cccc(OCCO)c1`: 0.222; for `CO[C@H]1O[C@H](CO)[C@@H](OC(=O)Nc2ccc(Oc3ccccc3)cc2)[C@H](OC(=O)Nc2ccc3c(c2)OCO3)[C@@H]1OC(=O)Nc1ccc2c(c1)OCO2`: 0.0751. With `C=C(CCCC)/C(=C/C[C@@H](OC(C)=O)c1ccccc1OCCO)c1cc(C(=O)OC)ccc1OC`, the composite z-score is -0.239.

The values are drawn from PubChem BioAssay.
